Data published in PubChem BioAssay (EPA / NIEHS).
Active and inactive are the calls of the source. How the source made its calls: active means hit-call score of the fitted dose curve at least 0.9, where 1 is the maximum; inactive means score below 0.9.

Experiment: ATG_GATA_CIS: Attagene CIS-FACTORIAL HepG2 Assay for human GATA Binding Protein (AID 2282944)
Conditions: HepG2 GATA cis-element reporter, Attagene multiplex mRNA; actives raise or lower the signal
Procedure, shortened: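 Reporter transcripts from a GATA cis-regulated unit, among multiplexed reporters in transfected HepG2 cells, were measured by RT-PCR with capillary electrophoresis after 24 h dosing. Induction or loss scored relative to DMSO.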

Row | Structure (SMILES) | outcome
1 | COc1ccc(OC)c(OC)c1 | inactive
2 | COCCCOc1ccnc(CS(=O)c2nc3ccccc3[nH]2)c1C (stereo unspecified) | inactive
3 | C=C(C)C(=O)O[C@H]1C[C@@H]2CC[C@@]1(C)C2(C)C | inactive
4 | CO[Si](C)(OC)c1ccccc1 | inactive
5 | CC(=O)Nc1ccccc1O | inactive
6 | CCCCN | inactive
7 | OC[C@H]1O[C@H](O[C@]2(CCl)O[C@H](CCl)[C@@H](O)[C@@H]2O)[C@H](O)[C@@H](O)[C@H]1Cl | inactive
8 | Cc1ccc(S)cc1 | inactive
9 | CC(=O)O[C@]1(C(C)=O)CC[C@H]2[C@@H]3C[C@H](C)C4=CC(=O)CC[C@]4(C)[C@H]3CC[C@@]21C | inactive
10 | Nc1nc2ccc([N+](=O)[O-])cc2s1 | inactive
11 | OCCOCCOCCOCCO | inactive
12 | OCc1cccnc1 | inactive
13 | CCCCCC(CO)CCC (stereo unspecified) | inactive
14 | C[C@H]1C[C@H]2[C@@H]3CCC4=CC(=O)C=C[C@]4(C)[C@@]3(F)[C@@H](O)C[C@]2(C)[C@@]1(O)C(=O)COP(=O)(O)O | inactive
15 | NCCCN1CCOCC1 | inactive
16 | COc1ccc(O)cc1 | inactive
17 | CC(C)C1CCC(O)CC1 (stereo unspecified) | inactive
18 | CCCCCC(=O)OCCc1ccccc1 | inactive

Row | Structure (SMILES) | outcome
19 | CCOC(=O)c1ccccc1OC | inactive
20 | O=Cc1ccc(Cl)c([N+](=O)[O-])c1 | inactive
21 | S=C(S)NCCNC(=S)S | inactive
22 | CCCCCCCCCCCCCC(=O)O | inactive
23 | CC1(C)C(=O)N(Br)C(=O)N1Cl | inactive
24 | NCCNCCN | inactive
25 | CC(C)c1cccc(O)c1 | inactive
26 | CC(=O)c1c(C)cc(C(C)(C)C)cc1C | inactive
27 | O=C(O)c1cn(-c2ccc(F)cc2)c2cc(N3CCNCC3)c(F)cc2c1=O | inactive
28 | Clc1sc(Cl)c(Cl)c1Cl | inactive
29 | CC1CC(OC(=O)c2ccccc2O)CC(C)(C)C1 (stereo unspecified) | inactive
30 | O=C1CCCCCCCCCCOCCCCO1 | inactive
31 | C=COCCOCCOCCOC=C | inactive
32 | Cc1c(Cl)c(=O)oc2cc(O)ccc12 | inactive
33 | CNCCCC12CCC(c3ccccc31)c1ccccc12 | inactive
34 | CCO[Si](CCCS)(OCC)OCC | inactive
35 | COc1cc2ncnc(Nc3cccc(Cl)c3)c2cc1OC | inactive

Experiment: ATG_GLI_CIS: Attagene CIS-FACTORIAL HepG2 Assay for human Zinc Finger Protein GLI1 (AID 2282945)
Conditions: HepG2, Attagene cis-factorial reporter mRNA, GLI element; actives raise or lower the signal
Procedure, shortened: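 HepG2 cells transiently transfected with cis-promoter multiplexed reporter units report endogenous transcription factor activity. After 24 h chemical exposure, reporter mRNA was quantified by RT-PCR, 6-FAM labelling, HpaI digestion and capillary electrophoresis, with bidirectional fitting against DMSO.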

Row | Structure (SMILES) | outcome | AC50
36 | COCCCOc1ccnc(CS(=O)c2nc3ccccc3[nH]2)c1C (stereo unspecified) | inactive | 
37 | C=C(C)C(=O)O[C@H]1C[C@@H]2CC[C@@]1(C)C2(C)C | inactive | 
38 | CO[Si](C)(OC)c1ccccc1 | inactive | 
39 | CC(=O)Nc1ccccc1O | inactive | 
40 | CCCCN | inactive | 
41 | Cc1ccc(S)cc1 | inactive | 
42 | CC(=O)O[C@]1(C(C)=O)CC[C@H]2[C@@H]3C[C@H](C)C4=CC(=O)CC[C@]4(C)[C@H]3CC[C@@]21C | inactive | 
43 | Nc1nc2ccc([N+](=O)[O-])cc2s1 | inactive | 
44 | OCCOCCOCCOCCO | inactive | 
45 | OCc1cccnc1 | inactive | 
46 | CCCCCC(CO)CCC (stereo unspecified) | inactive | 
47 | C[C@H]1C[C@H]2[C@@H]3CCC4=CC(=O)C=C[C@]4(C)[C@@]3(F)[C@@H](O)C[C@]2(C)[C@@]1(O)C(=O)COP(=O)(O)O | inactive | 
48 | NCCCN1CCOCC1 | inactive | 
49 | COc1ccc(O)cc1 | inactive | 
50 | CC(C)C1CCC(O)CC1 (stereo unspecified) | inactive | 
51 | CCCCCC(=O)OCCc1ccccc1 | inactive | 

Row | Structure (SMILES) | outcome | AC50
52 | CCOC(=O)c1ccccc1OC | inactive | 
53 | O=Cc1ccc(Cl)c([N+](=O)[O-])c1 |  | 165 µM (active)
54 | S=C(S)NCCNC(=S)S | inactive | 
55 | CCCCCCCCCCCCCC(=O)O | inactive | 
56 | CC1(C)C(=O)N(Br)C(=O)N1Cl | inactive | 
57 | CCCC(=O)c1cc(O)c(O)cc1O | inactive | 
58 | CC(C)c1cccc(O)c1 | inactive | 
59 | CC(=O)c1c(C)cc(C(C)(C)C)cc1C | inactive | 
60 | O=C(O)c1cn(-c2ccc(F)cc2)c2cc(N3CCNCC3)c(F)cc2c1=O | inactive | 
61 | Clc1sc(Cl)c(Cl)c1Cl | inactive | 
62 | CC1CC(OC(=O)c2ccccc2O)CC(C)(C)C1 (stereo unspecified) | inactive | 
63 | C=COCCOCCOCCOC=C | inactive | 
64 | Cc1c(Cl)c(=O)oc2cc(O)ccc12 | inactive | 
65 | CNCCCC12CCC(c3ccccc31)c1ccccc12 |  | 15.7 µM (active)
66 | CCO[Si](CCCS)(OCC)OCC | inactive | 
